# Assay results published in PubChem BioAssay (NCI).
# About 83,000 compounds went through this panel and 20% of them were active in at least one assay; those are over-represented in the sample as a whole.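 Negative percent growth values reflect cell death: -40 means 40% of the cells present at the start died, and -100 means all died.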 Calls of active or inactive are those of the source. Rule for the calls: active = growth percent below 10; inactive = the rest.
# System: KM12 colon
# Assay: NCI-60 one-dose screen, 48 h (100 = growth as untreated, 0 = no growth, -100 = all killed)
# Conditions: 10 µM unless noted
row,SMILES,growth
1,CC(C)(C)c1cc(C=O)cc(C(C)(C)C)c1O,99.6% (inactive)
2,COc1ccc(OC)c(CCn2cncc2-c2c[nH]c3ccccc23)c1,89.1% (inactive)
3,COCCCN1CC(O)=C(c2nc(-c3ccc(C)cc3)cs2)C1=N,120% (inactive)
4,O=C(CCN1CCCC1)Nc1ccc2c(Nc3ccc(Br)cc3)c3ccccc3nc2c1,-59.2% (active)
5,O=C(Cn1c[n+](CC(=O)c2ccc(-c3ccccc3)cc2)c2ccccc21)Nc1cccc2cccnc12,-31.5% (active)
6,CCN1Cc2nc3sc(C)c(C)c3c(=O)n2C=C1C,14.5% (inactive)
7,Cc1ccc(-n2c3c(c(-c4ccccc4)c2-c2ccccc2)C2=NCCN2C=N3)cc1,90.5% (inactive)
8,CCCCC[n+]1ccc(SCC(=O)N(C)c2ccc(Oc3ccccc3)cc2)c2ccccc21,102% (inactive)
9,COc1cc(OC)cc(C(=O)C[n+]2cccc3cc[nH]c32)c1,101% (inactive)
10,CCOC(=O)[C@@H]1CCCN(S(=O)(=O)c2ccc(S(=O)(=O)N(CC)CC)c(F)c2)C1,81.9% (inactive)
11,Cn1ccc2c1CC1CN(Cc3ccco3)C(=O)C1C2C(=O)O (configuration not stated),101% (inactive)
12,O=C(NO)c1ccc(-n2nc(-c3ccccc3)c3ccccc32)cc1,71.8% (inactive)
13,COc1ccc(CC(C)=C(c2ccc(OCCN3CCCCCC3)cc2)c2ccc(OCCN3CCCCCC3)cc2)cc1,-97.4% (active)
14,Nc1n[nH]c2cccc(C#Cc3cccc(C(=O)Nc4cccc(C(F)(F)F)c4)c3)c12,46.7% (inactive)
15,Cc1ccc(C(=O)/C(=C/c2ccc([N+](=O)[O-])cc2)SCc2ccc(Cl)cc2)cc1,44.8% (inactive)
16,O=C(O)c1ccc2c(c1)C(=O)N(Cc1ccccc1)C2=O,104% (inactive)
17,O=C1Nc2cc(-c3cccc(O)c3)ccc2/C1=C/c1ccc[nH]1,0.211% (active)
18,O=Cc1ccc(-c2cn3ccnc3c(-c3ccc4ncn(Cc5ccccc5)c4c3)n2)cc1,96.3% (inactive)
19,CCc1ccc(CNc2ccc(N3CCOCC3)c(C(=O)O)c2)cc1,106% (inactive)

row,SMILES,growth
1,O=C(CCN1CCCC1)c1ccc([N+](=O)[O-])cc1,105% (inactive)
2,CNCCOc1nc2c3cnccc3cc(-c3cc(OC)c(OC)c(OC)c3)c2c2ccncc12,5.03% (active)
3,Nc1c(S(=O)(=O)O)cc2c3c(cccc13)C(=O)OC2=O,92.5% (inactive)
4,Oc1ccc(C(c2ccc(O)cc2)c2ccc(Br)cn2)cc1,16% (inactive)
5,CCCCOc1ccc(/C=N/Nc2cc(C)nc3ccc(Br)cc23)cc1,-4.11% (active)
6,CC1(C)NCCC[C@]2(C)[C@H]3CC(=O)[C@H]4[C@@H]5C[C@](C)(CO)CC[C@]5(C)CC[C@@]4(C)[C@]3(C)CC[C@@H]12,95.4% (inactive)
7,N#Cc1cc(-c2nc3ccccc3s2)c(=O)n(NS(=O)(=O)c2ccccc2)c1N,103% (inactive)
8,O=S(=O)(NCCNc1nccc(-c2c(-c3cccc(O)c3)nc3occn23)n1)c1cccc(F)c1,88.2% (inactive)
9,c1ccc2c(-c3c[nH]c4ccccc34)c3c(cc2c1)[nH]c1ccccc13,35.7% (inactive)
10,Cc1ccc(-c2csc(NC(=O)CSc3nc(-c4ccccc4)cc(=O)[nH]3)n2)cc1,94.8% (inactive)
11,CCCC/C=N/NC(=S)NCc1ccccc1,104% (inactive)
12,COc1ccc2nc(-c3ccc(-c4noc(-c5cc(OC)c(OC)c(OC)c5)n4)cc3)[nH]c2c1,55.4% (inactive)
13,Fc1ccc(-c2cn3c(nc4ccccc43)c(-c3ccccc3)n2)cc1,92.1% (inactive)
14,CCNC(=O)Oc1ccc(/C(=C(\C)c2ccccc2)c2ccc(OCCN3CCCCC3)cc2)cc1,50.8% (inactive)
15,CCCCOc1ccc(/C(C)=N/Nc2cc(C)nc3ccc(Br)cc23)cc1,62.9% (inactive)
16,N#Cc1cccc(-c2ccc3c(c2)NC(=O)/C3=C\c2ccc[nH]2)c1,20.4% (inactive)
17,O=C(NNc1nc2c(F)cccc2n2cccc12)c1cnccn1,23.2% (inactive)
18,CN(C)CCC(=O)c1ccc([N+](=O)[O-])cc1,113% (inactive)
